Marburg entry inh: blocks Marburg virus binding to or entry into cells; Marburg virus pseudotyped entry inhibition, cell reporter; Potency, µM (top dose mostly 37.8 µM), for inactives: at the highest dose activity change, negative = inhibition, actives largely listed as inhibitors; actives 1.8% (n = 300,000); calls by dose curve; tested in HEK293 cells; also: potency is read from the fitted curve at half-maximal effect
LASV entry inh: blocks Lassa virus binding to or entry into cells | Lassa virus pseudotype entry inhibition, cell reporter | Potency, µM (top dose mostly 37.9 µM), for the others: at the top dose activity change, negative = inhibition, hits mostly inhibitors | actives 1.2% (n = 300,000); calls by dose curve; tested in HEK293 cells; also: potency is read from the fitted curve at half-maximal effect; nearly all actives have a fitted effect of over 50% in size
HCMV inh: human cytomegalovirus inhibition; HFF cells, HCMV-luciferase reporter, 72 h; active compounds read low; activity change, negative = inhibition, % at 57.5 µM; actives 4.5% (n = 410,000); AID 1259415; in the data active = activity change below about -60%; inconclusive = no clear call, values can overlap the other calls; inactive = above about -39%
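Luciferase read-out from HCMV-luciferase-infected HFFs (MOI 1 PFU/cell) 72 h post infection at 37C; compounds added after 16 h cell attachment; activity normalized between buffer-only basal and Salinomycin (10uM) inhibitor controls.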
FMDV antiviral: antivirals against foot and mouth disease virus; FMDV antiviral cell-based qHTS; Potency, µM (series often up to 57.9 µM), for the others: at the top dose activity change, negative = inhibition, usual class: inhibitors; actives 1.2% (n = 410,000); calls by dose curve; tested in HEK293T cells; also: read-out not given here; potency is read from the fitted curve at half-maximal effect; nearly all actives have a fitted effect of over 45% in size
HCV inhibitor: inhibitors of hepatitis C virus infection; Huh7.5.1 HCVcc-Cre infection, luciferase reporter, 44 h; actives 3.4% (n = 340,000); AID 651820; Potency, µM (series often up to 41.8 µM), inactives show at the top dose activity change, negative = inhibition, usual class: inhibitors; active = well fitted inhibition curve with a large enough effect; inconclusive = small, poorly fitted or top-dose-only effect, or another doubt; inactive = no such curve, though single readings can be large or run the other way; also: potency is read from the fitted curve at half-maximal effect
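Reporter virus HCVcc-Cre (~0.5 moi) infects cells exposed to compound; seeding density 1,000 cells/well with 4 h settling beforehand. Luminescence, 15 sec read, taken 44 h post-infection following a 15 min RT substrate incubation.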
An asterisk follows results filed as active; ? = inconclusive; . = not tested or not shown; ! = not active in a repeat; [ ] = another dose, or the depositor's remark. The list is not random: actives were taken first. Their share in the collection is about 7.9%. % is scaled to controls: 0 for no effect and ±100 for the full control effect.

SMILES	Marburg entry inh	LASV entry inh	HCMV inh	FMDV antiviral	HCV inhibitor
CCC(C)Sc1cc(-c2nc3cc(C)ccn3c2NC2CCCCC2)ccc1OC (stereo not given)	.	.	-84*!	?	?
Cc1oc2ccc(O)c(CN(C)C)c2c1C(=O)c1ccccc1	11µM*	?	10	0%	29%
CC1(C)C2CCC(C2)C1(C)NC(=O)CNCC1CCCCC1 (stereo not given)	8.9µM*	-13%[46.1 µM]	-25	-13%	-12%
COc1ccc(-c2csc(N(CCCN(C)C)C(=O)c3ccc(OC)c(OC)c3)n2)cc1	.	.	11	?	.
COc1ccccc1-c1cc(C(F)(F)F)nc(S(=O)(=O)CCCC(=O)Nc2cc(C)on2)n1	?	-3%	-96*	13µM*	20%
CCc1cccc(NC(=O)c2sc3nc[nH]c(=O)c3c2C)c1	.	-5%[46.1 µM]	31	7%	.
CCOc1cc(C(=O)N2CC(=O)Nc3ccc(C)cc3C2c2ccccc2)cc(OCC)c1OCC (stereo not given)	?	21%[46.1 µM]	36	-9%	.
CC1CCN(Cc2c(C(=O)N/N=C/c3cc(Br)ccc3O)nnn2-c2nonc2N)CC1	2µM*	?	-102*	-7%	3.5µM*
O=C(CCN1N=C(c2ccccc2)CCC1=O)NCC1COc2ccccc2O1 (stereo not given)	.	.	-14	21%	-9%
Cc1ccc(NC(=O)CSc2ccccn2)cc1S(=O)(=O)N1CCOCC1	?	?	4	17%	-9%
CC(C)CNc1ncnc2c1ncn2[C@H]1CN(Cc2ccc(-c3ccccc3)cc2)C[C@@H](CO)O1	.	.	-73*	?	.
CCOc1ccccc1NC(=S)/C(=C(\[O-])c1ccc2c(c1)OCCO2)[n+]1ccc(CC)cc1	7.3µM*	12%	26	2%	-18%
COc1ccc(CCNc2ccc(C(CC(N)=O)NC(=O)c3ccc(Br)cc3)cc2[N+](=O)[O-])cc1 (stereo not given)	.	.	-72*	-25%	7%
COc1ccc(N2CCN(CC(=O)c3ccccc3)CC2)cc1	14%[46.1 µM]	-14%[46.1 µM]	.	22%	5%
O=C(CN(CC(=O)Nc1ccc(F)cc1)CC(=O)Nc1ccc(F)cc1)Nc1ccc(F)cc1	.	.	52	.	.
CCN(c1ccccc1)S(=O)(=O)c1ccc(Cl)c(NC(=O)COC(=O)c2cccc(OC)c2O)c1	-22%	-4%	-1	-16%	-24%
CCc1ccc(CN2CCC(C(=O)Nc3ccc(Oc4ccccc4)nc3)CC2)o1	?	-27%[46.1 µM]	-72*	?	11µM*
CCc1ccc(NC(=O)CSc2nc3ccccc3c(=O)n2CCCN2CCC(C)CC2)cc1	?	?	-108*	?	?
Cc1c(C(=O)N(C)Cc2cccc3ncccc23)cnn1-c1nccc(-c2ccccc2F)n1	.	.	.	-10%	.
Cc1ccccc1OCCn1cc(/C(N)=N/O)c2ccccc21	?	15%	-14	28µM*	?
COc1cccc(CNC(=O)CCc2c(C)nn(-c3ccc(N4CCOCC4)nn3)c2C)c1	.	-6%[46.1 µM]	39	-18%	.
COc1cc(-c2nnc(COC(=O)c3ccc(C)o3)o2)cc(OC)c1OC	0%	-30%	8	-24%	-9%
CN(C)S(=O)(=O)c1cccc(NC(=O)CSc2nc3c(cc2C#N)C(=O)CC(C)(C)C3)c1	?	?	-80*	20µM*	5µM*
COc1ccc2c(c1)c[n+](C)c1c3cc(OC)c(OC)cc3ccc21	.	.	-96*	-20%	.
CN(C)c1ccc(CNC(=O)CCS(=O)(=O)c2ccc3c(c2)oc(=O)n3C)cc1	.	30%[46.1 µM]	0	3%	16%
SMILES	Marburg entry inh	LASV entry inh	HCMV inh	FMDV antiviral	HCV inhibitor
O=C(NCCc1csc(-c2cccnc2)n1)c1ccccc1Br	.	.	?	8%	-19%
COc1cc(OC)c(NC(=O)c2ccccc2F)cc1Cl	.	.	-3	36%	1%
OC[C@H]1O[C@@H](O[C@H]2[C@H](O)[C@@H](O)[C@H](O)O[C@@H]2CO)[C@H](O)[C@@H](O)[C@@H]1O	.	.	.	2%	.
COc1cccc(-n2nnc3c(=O)n(Cc4ccc(C)cc4)cnc32)c1	?	4.1µM*	34	0%	5%
O=S(=O)(Nc1ccc(-n2cccc2)cc1)c1ccc(Cl)c(Cl)c1	.	.	43	-3%	-3%
C#CC[N+](C)(C)CC#Cc1ccc(C)cc1	.	.	-90*	-20%	-1%
CCCCn1nc2cc(C(=O)NC3CCCc4ccccc43)ccc2c1OCC (stereo not given)	.	.	?	29%	1.8µM*
Cc1ccc(Cn2c(C(C)Nc3nc(-c4ccc(F)cc4)cs3)nc3cc(C(=O)NCCCO)ccc32)cc1 (stereo not given)	.	.	-26	-5%	?
CO[C@@]12[C@H](COC(N)=O)C3=C(C(=O)C(C)=C(N)C3=O)N1C[C@@H]1N[C@@H]12	.	.	24	-13%	6%
CC(NCc1ccccc1O)c1ccccc1 (stereo not given)	.	.	14	11%	8%
Cc1cccc(C)c1NC(=O)c1nc2ccc([N+](=O)[O-])cc2nc1-c1ccccc1	.	.	42	.	.
N[C@@](C(=O)O)(c1ccc(P(=O)(O)O)cc1)C1CC1	.	.	.	-5%	.
CC(=O)c1ccc(NC(=O)c2ccc(-c3nc(CSc4ccccc4)c(C)o3)cc2)cc1	.	0%[46.1 µM]	-76*	?	.
CCCCCCC(=O)N1C/C=C\C(c2ccc(OC)cc2)N(Cc2ccc(F)cc2)C(=O)[C@H]1Cc1ccccc1 (stereo not given in full)	.	.	-93*	?	-20%[8.37 µM]
COC(=O)C(=C/C(C)=C/c1cccs1)C(=O)OC	?	?	-26	28µM*	-5%
CCOC(=O)N1CCN(C(=O)CN(Cc2ccc(Cl)cc2)S(=O)(=O)c2ccc(C)cc2)CC1	-23%	8.2µM*	-38	?	?
COc1ccc(N=C2NC(=O)/C(=C/c3ccco3)S2)cc1	.	.	-68*	56%	-23%
CCCC(=O)Nc1nc(-c2ccccc2)ns1	?	21µM*	55	17%	-5%
Nc1nc(SCc2ccc(Cl)cc2Cl)nc2nc3c(cc12)CCCC3	?	?	?	-19%	8.9µM*
CCN(CC)S(=O)(=O)c1ccc(S(=O)(=O)Nc2c(C)nn(C)c2C)cc1	?	5%	-73*	?	?
Cc1ccc(Cl)cc1NC(=O)c1oc2c(c1C)-c1[nH]ncc1CC2	?	24%[46.1 µM]	11	11%	.
C=CCN(Cc1ccc(Cl)s1)C(=O)c1cc(S(=O)(=O)N2CCOCC2)ccc1F	.	.	0	-14%	9%
O=C(Nc1ccc(Oc2c(F)c(F)c(F)c(F)c2F)cc1)OC1CCN2Cc3ccccc3N=C12 (stereo not given)	?	?	.	20µM*	3.2µM*
O=C(NCc1ccco1)c1ccc(COc2ccccc2Cl)cc1	-3%	-19%	-28	-13%	11µM*
CC(=O)c1ccc(C(=O)N(CCCN(C)C)c2nc3c(C)c(C)ccc3s2)cc1	.	?	-4	-22%	.

Compound activity deposited in PubChem BioAssay by National Center for Advancing Translational Sciences (NCATS).
